Hit rate of the full screen: of about 310,000 compounds, about 14,000 (4.5%) showed an effect of 50% or more. The effect is printed as a negative number. Many of the other results were omitted from the sample, so strong results are more common in it than they were.
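Note: peak tail current of the secondary pulse compared with the same well before compound.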

human ether-à-go-go-related gene (hERG) potassium channel, sequence (Q12809 whole entry, looked up): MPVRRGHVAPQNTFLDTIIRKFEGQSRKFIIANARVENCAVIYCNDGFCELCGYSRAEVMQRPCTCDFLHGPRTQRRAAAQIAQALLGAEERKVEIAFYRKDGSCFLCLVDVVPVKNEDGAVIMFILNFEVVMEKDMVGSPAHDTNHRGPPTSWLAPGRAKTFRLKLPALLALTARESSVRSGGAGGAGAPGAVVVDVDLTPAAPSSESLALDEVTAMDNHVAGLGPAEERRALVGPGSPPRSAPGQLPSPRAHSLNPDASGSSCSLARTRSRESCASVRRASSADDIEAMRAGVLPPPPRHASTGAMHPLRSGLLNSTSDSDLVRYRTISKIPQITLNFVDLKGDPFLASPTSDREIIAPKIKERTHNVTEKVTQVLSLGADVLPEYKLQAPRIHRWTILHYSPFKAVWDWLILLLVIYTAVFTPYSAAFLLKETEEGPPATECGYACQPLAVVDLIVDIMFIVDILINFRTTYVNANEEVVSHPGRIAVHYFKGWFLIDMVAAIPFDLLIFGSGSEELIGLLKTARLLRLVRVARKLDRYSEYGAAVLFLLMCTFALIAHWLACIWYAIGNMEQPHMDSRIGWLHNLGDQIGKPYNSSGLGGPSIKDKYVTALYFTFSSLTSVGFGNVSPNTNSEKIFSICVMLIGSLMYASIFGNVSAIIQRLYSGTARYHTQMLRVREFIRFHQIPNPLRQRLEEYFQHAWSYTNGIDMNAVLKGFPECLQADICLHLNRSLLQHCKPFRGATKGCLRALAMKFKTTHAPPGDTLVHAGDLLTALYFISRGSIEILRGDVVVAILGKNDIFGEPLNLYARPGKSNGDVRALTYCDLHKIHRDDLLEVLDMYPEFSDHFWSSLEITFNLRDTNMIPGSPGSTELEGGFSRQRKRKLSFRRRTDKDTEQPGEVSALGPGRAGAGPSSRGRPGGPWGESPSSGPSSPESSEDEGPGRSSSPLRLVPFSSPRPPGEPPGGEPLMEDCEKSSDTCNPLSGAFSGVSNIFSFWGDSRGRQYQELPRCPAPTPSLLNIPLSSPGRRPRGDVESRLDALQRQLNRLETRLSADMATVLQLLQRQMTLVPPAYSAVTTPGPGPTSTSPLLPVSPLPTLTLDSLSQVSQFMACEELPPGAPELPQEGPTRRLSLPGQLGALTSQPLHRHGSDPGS

The assay addresses human ether-à-go-go-related gene (hERG) potassium channel (human, UniProt Q12809). The experiment in a line: primary screen, population patch clamp on CHO cells stably expressing hERG; higher = less effect of the substance.
For the compound `O=C(CCN1C(=O)c2ccccc2C1=O)NCc1ccccc1`, the “hERG current change (%, negative = inhibition) at 10uM” value was 10.2%. In the case of `CCCN(CCC)CCCNC(=S)Nc1ccc2nc(N3CCN(C)CC3)cc(C)c2c1` it was 8.86%; in that of `CCn1c(NCc2cccc(OC)c2OC)nc2ccccc21`, -21%. With `Cc1ccc(CNC(=O)CNS(=O)(=O)c2ccc3nc(C)sc3c2)cc1`, the “hERG current change (%, negative = inhibition) at 10uM” value is on record as -64.6%. For `Cc1ccc(S(=O)(=O)N2CCN(C(=O)C3CSC4(C)CCC(=O)N34)CC2)cc1C` (stereo not shown), the “hERG current change (%, negative = inhibition) at 10uM” value is listed as -13.8%. As for `COc1cccc(N2CCN(CC(=O)NCc3ccccc3)CC2)c1`, the “hERG current change (%, negative = inhibition) at 10uM” value is given as -5.53%. With `CN(NC(=O)c1ccco1)c1nc2ccccc2nc1C(F)(F)F`, the “hERG current change (%, negative = inhibition) at 10uM” value is 0.871%. With `COC(=O)C1=C(c2ccc(F)cc2OCc2ccccc2)C[C@@H]2CC[C@H]1N2C(=O)NCC1CC1` the figure was -51.5%; with `N=c1c2c3c(sc2ncn1N)CCCCC3`, -12.6%; with `COc1ccc2c(C)cc(SCc3c(C)noc3C)nc2c1`, -17%. Turning to `CC(=O)c1ccc(NC(=O)CS(=O)(=O)c2cn(CC(=O)N3CCOCC3)c3ccccc23)cc1`, the “hERG current change (%, negative = inhibition) at 10uM” value is reported as -58.6%. On to `O=C(CN1C(=O)NC2(CCCC2)C1=O)N1CCN(S(=O)(=O)c2cccc(F)c2)CC1`, for which the “hERG current change (%, negative = inhibition) at 10uM” value was 22.2%. Take `COc1ccc2c(c1OC)CN1CCc3cc4c(cc3[C@H]1C2)OCO4`: the “hERG current change (%, negative = inhibition) at 10uM” value came out at -1.81%. For the compound `Cc1ccc(NC(=O)C2CCCN(c3ncnc4c3nc3n4CCCCC3)C2)nc1` (stereo not shown), the “hERG current change (%, negative = inhibition) at 10uM” value is -62.5%.

`CCC1(CC)NC(=O)N(CC(=O)N2CCN(S(=O)(=O)c3cccc(F)c3)CC2)C1=O`: the “hERG current change (%, negative = inhibition) at 10uM” value was found to be 7.12%. As to `Cc1nnsc1C(=O)NNc1ccc(C(C)(C)C)cc1`, the “hERG current change (%, negative = inhibition) at 10uM” value is 14.1%. As for `c1ccc(C(c2ccccc2)N2CCN(c3ccc4ccccc4n3)CC2)cc1`, the “hERG current change (%, negative = inhibition) at 10uM” value is reported as -3.18%. `Cc1nn(Cc2c(Cl)cccc2Cl)c(C)c1NC(=O)CCCn1nc([N+](=O)[O-])c(Cl)c1C`: the “hERG current change (%, negative = inhibition) at 10uM” value was found to be -19.6%. With `COc1ccc(/C=N/N=C2/NC(=O)C(CC(=O)O)S2)cc1OCc1ccc(Cl)cc1` (stereo not shown) the figure was -1.97%; with `Cc1cnn(-c2cc(N/N=C/c3ccc(F)cc3)ncn2)c1`, 5.69%; with `O=C(CSc1ncnc2ccccc12)NCc1ccc2c(c1)OCO2`, -16.9%.

Consider `O=C(CSc1nc2c(c(=O)n1-c1ccc(Cl)cc1)SCC2)N1CCOCC1`, for which the “hERG current change (%, negative = inhibition) at 10uM” value is on record as -14.2%.

On to `O=[N+]([O-])c1ccc2c(c1)ncn2-c1ccccc1`, for which the “hERG current change (%, negative = inhibition) at 10uM” value is on record as -21.6%. Consider `CCOc1ccc(C(=O)NCC(=O)NCC(c2ccc(OC)cc2)N2CCCC2)cc1` (stereo not shown), for which the “hERG current change (%, negative = inhibition) at 10uM” value is given as -4.71%. With `CCOc1ccccc1OCCC(=O)OCC(=O)Nc1c(C)nn(-c2ccccc2)c1C` the figure was 1.41%. On to `COc1ccccc1N1CCN(C2=Nc3cccc4cccc2c34)CC1`, for which the “hERG current change (%, negative = inhibition) at 10uM” value is -71.5%. On to `O=C(O)c1ccn(CSc2cc(Cl)ccc2Cl)n1`, for which the “hERG current change (%, negative = inhibition) at 10uM” value was 5.46%.

As to `COc1cccc(OCC(O)CN2CCC(Cc3ccccc3)CC2)c1.Cl` (stereo not shown), the “hERG current change (%, negative = inhibition) at 10uM” value is given as -70.4%. Regarding `CCCC(=O)c1ccc(N2CCN(C(=O)c3ccccc3Br)CC2)c(F)c1`, the “hERG current change (%, negative = inhibition) at 10uM” value is given as -23.7%. As for `CC(=O)C(Sc1nc(N(C)C)nc(N(C)C)n1)C(=O)Nc1ccccc1` (stereo not shown), the “hERG current change (%, negative = inhibition) at 10uM” value is given as -3.04%. In the case of `CCOC(=O)CC12CN3CN(C1)CC(CC(=O)OCC)(C3)C2=O`, the “hERG current change (%, negative = inhibition) at 10uM” value is 8.62%. In the case of `Cc1c([C@@H]2C[C@H]3CN(Cc4cccc(Cl)c4)C(=O)[C@]34CCCN24)cnn1C`, the “hERG current change (%, negative = inhibition) at 10uM” value was -45.5%. As for `CC(=O)c1cccc(NC(=O)c2ccc3c(c2)C(=O)N(Cc2cccnc2)C3=O)c1`, the “hERG current change (%, negative = inhibition) at 10uM” value is -9.85%.

Take `Oc1c(C=NCc2ccncc2)sc2ccccc12`: the “hERG current change (%, negative = inhibition) at 10uM” value is -38.4%. In the case of `Cc1cccc(NC(=O)CNC(=O)CN2CCN(C)CC2)c1C` it was 7.6%; in that of `CCOC(=O)N1CCN(S(=O)(=O)c2cc3c(cc2C)NC(=O)CO3)CC1`, -36.2%; in that of `CCCCn1c(NCc2ccc3c(c2)OCO3)nc2ccccc21`, -61%. Turning to `COc1cccc(NC(=O)Cc2nnc(SCC(=O)NC(C)c3ccccc3)n2C)c1` (stereo not shown), the “hERG current change (%, negative = inhibition) at 10uM” value is given as 15.1%. With `Cc1ccnc(NC(=O)c2ccc(S(=O)(=O)N3CCCCC3)cc2)c1` the figure was -17.9%. On to `O=C(Nc1ccc(CN2CCOCC2)cc1)c1cc(Cl)ccc1Cl`, for which the “hERG current change (%, negative = inhibition) at 10uM” value is recorded as 0.807%. For the compound `CCOC(=O)c1ccc(NC(=S)N(CCCN2CCN(CC)CC2)Cc2cccs2)cc1`, the “hERG current change (%, negative = inhibition) at 10uM” value is listed as -69.1%. For the compound `COc1ccc(C(=O)N2CCN(c3c(C)cccc3C)CC2)cc1OC`, the “hERG current change (%, negative = inhibition) at 10uM” value is reported as -68.8%. Take `Cc1cccc(OCC(=O)NCc2ccccc2)c1`: the “hERG current change (%, negative = inhibition) at 10uM” value stood at 13.6%. For the compound `O=C(COC(=O)CNC(=O)c1ccccc1F)NCC(F)(F)F`, the “hERG current change (%, negative = inhibition) at 10uM” value is on record as 9.36%. For `COc1ccc(S(=O)(=O)N2CCN(C(=O)c3ccc([N+](=O)[O-])o3)CC2)cc1`, the “hERG current change (%, negative = inhibition) at 10uM” value was -51.3%.

Consider `COc1ccc(C(CNCC(O)COc2c(C)ccc(C)c2C)N(C)C)cc1` (stereo not shown), for which the “hERG current change (%, negative = inhibition) at 10uM” value turned out to be -44.1%.

For the compound `CCOc1ccc(C(=O)N2CCc3cc(OC)c(OC)cc3C2)cc1OCC`, the “hERG current change (%, negative = inhibition) at 10uM” value was found to be 2.45%.

With `O=C(c1ccco1)N1CCN(C(=O)c2cc(-c3ccccn3)nc3ccccc23)CC1`, the “hERG current change (%, negative = inhibition) at 10uM” value is given as -34.8%.

Consider `CCc1cc2cc(C)ccc2nc1SCC(=O)NNC(=O)c1ccco1`, for which the “hERG current change (%, negative = inhibition) at 10uM” value is listed as 21.9%. Turning to `Cl.O=C1C2CCCN2C(=O)N1CCCN1CCN(c2cccc(Br)c2)CC1` (stereo not shown), the “hERG current change (%, negative = inhibition) at 10uM” value was -9.07%.

As to `COc1ccc(-c2nnc(SCc3nnc(-c4ccc(Cl)cc4)o3)n2-c2ccccc2)cc1`, the “hERG current change (%, negative = inhibition) at 10uM” value was -56%. As to `COc1ccc(OCCCCn2c(CO)nc3ccccc32)cc1`, the “hERG current change (%, negative = inhibition) at 10uM” value is listed as -24.5%. Regarding `CCCc1ccc(OCC(O)CN2CCCC2)cc1.Cl` (stereo not shown), the “hERG current change (%, negative = inhibition) at 10uM” value was -27.8%. Regarding `Cc1cc(N2CCOCC2)n2nc(C)c(-c3ccccc3)c2n1`, the “hERG current change (%, negative = inhibition) at 10uM” value is 9.17%. As for `CCOC(=O)c1c(CNc2ccncc2)n(C)c2cc(Br)c(O)cc12.Cl`, the “hERG current change (%, negative = inhibition) at 10uM” value is given as 18.8%.

Source of the values: PMC4336329 (PLoS ONE, 2015).
